Reference: PubChem BioAssay (Tox21)
Results filed as inconclusive are left out. The source made the active and inactive calls. Unless noted, calls come from the whole dose curve; as a rule, active = well fitted curve in the direction sought with a large enough effect in the repeat runs; inconclusive = weak or mixed curves; inactive = no such curve, though single readings can be large; an effect the other way counts as inactive or inconclusive.

Experiments:
[1] = Human pregnane X receptor (PXR) small molecule agonists, qHTS cell viability counter screen (AID 1346977); note: nearly all actives have a fitted effect of over 50% in size
Method in brief: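 Viability counter screen: CellTiter-Fluor signal in PXR-Luc HepG2 cells, 24hr compound exposure, 37C, 5% CO2.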

[2] = Caspase-3/7 induction in HepG2 cells by small molecules, qHTS assay (AID 1346978); note: nearly all actives have a fitted effect of over 15% in size
Method in brief: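 Wild-type HepG2 cells (2,000/well) were settled 5 h at 37 C, 5% CO2, then exposed to compounds in DMSO for 17 h. Caspase-3/7 activity was read by luminescence 30 min after adding Caspase-Glo 3/7 reagent at room temperature.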

[3] = Caspase-3/7 induction in CHO-K1 cells by small molecules, qHTS cell viability counter screen (AID 1346979); note: nearly all actives have a fitted effect of over 35% in size
Method in brief: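 Viability readout by fluorescence (CellTiter-Fluor) on wild-type CHO-K1 cells exposed for 16hr at 37C and 5% CO2 to compounds delivered in DMSO; reagent incubated 1hr before reading.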

[4] = Caspase-3/7 induction in CHO-K1 cells by small molecules, qHTS assay (AID 1346980); note: nearly all actives have a fitted effect of over 15% in size
Method in brief: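 Wild-type cells were seeded at 1,500 per well and settled 5 hr at 37 C, 5% CO2, then exposed to DMSO-dissolved compounds for 17 hr. Caspase-Glo 3/7 reagent was added, and luminescence was read after 30min at room temperature.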

[5] = Caspase-3/7 induction in HepG2 cells by small molecules, qHTS cell viability counter screen (AID 1346981); note: series mostly up to about 92 µM; nearly all actives have a fitted effect of over 30% in size
Method in brief: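 The parent HepG2 line is plated at 2,000 cells per well and rested 5 hr before compound pinning from DMSO stocks. Following a 16-hr treatment at 37 C, a fluorogenic live-cell substrate (CellTiter-Fluor) reports viability after 1 hr.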

[6] = target: Nuclear receptor subfamily 1 group I member 2 (Homo sapiens) (UniProt O75469); assay: Human pregnane X receptor (PXR) small molecule agonists, qHTS assay (AID 1346982); note: nearly all actives have a fitted effect of over 35% in size; note: potency is the fitted concentration of half-maximal effect
Method in brief: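 After plating in 5% charcoal-stripped FBS and a 5 hr rest, PXR-Luc HepG2 cells received compounds in DMSO. Following 24 hr at 37 C, ONE-Glo was added and light output read.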

[7] = target: Acetylcholinesterase (Homo sapiens) (UniProt P22303); assay: Acetylcholinesterase (AChE) small molecule antagonists: colormetric cell-based qHTS assay (AID 1347395; calls by dose curve; note: nearly all actives have a fitted effect of over 30% in size)
Method in brief: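 Homogeneous whole-cell format. SH-SY5Y cells seeded overnight, dosed with compound (30 min, 37 C, 5% CO2), then given DTNB/acetylthiocholine cocktail for 90 min at 37 C; colorimetric signal.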

[8] = target: Acetylcholinesterase (Homo sapiens) (UniProt P22303); assay: Acetylcholinesterase (AChE) small molecule antagonists: enzyme-based qHTS assay (AID 1347397; calls by dose curve; note: nearly all actives have a fitted effect of over 55% in size); settings: Potency: AChE enzyme activity inhibition
Method in brief: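 Compound or DMSO vehicle was pin-transferred onto recombinant human AChE (50 mU/mL as dispensed) and left 30 min at room temperature. Acetylthiocholine with DTNB then started the reaction, read colorimetrically 10 min later.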

[9] = target: Acetylcholinesterase (Homo sapiens) (UniProt P22303); assay: Acetylcholinesterase (AChE) small molecule antagonists: enzyme-based qHTS assay with human liver microsomes (AID 1347399; calls by dose curve; note: nearly all actives have a fitted effect of over 60% in size); settings: Potency: qHTS inhibition
Method in brief: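 Recombinant human AChE (50 mU/mL in the enzyme mix) and human liver microsomes (0.25 mg/mL final) were preincubated with compound and NADPH (0.25 mg/mL final) for 30 min at 37 C. Acetylthiocholine/DTNB was then added; thiocholine was read colorimetrically after 10 min at room temperature.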

[10] = target: Cytochrome P450 2D6 (Homo sapiens) (UniProt P10635); assay: Cytochrome P450 Family 2 Subfamily D Member 6 (CYP2D6) small molecule antagonists: luciferase reporter qHTS assay (AID 1671196); note: series mostly up to about 120 µM; nearly all actives have a fitted effect of over 50% in size
Method in brief: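 Quantitative HTS of Tox21 chemicals against CYP2D6 using a luminescent proluciferin substrate. After NADPH addition, 1 h room-temperature reaction; luminescence recorded 20 min post detection reagent.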

[11] = target: Cytochrome P450 2C19 (Homo sapiens) (UniProt P33261); assay: Cytochrome P450 Family 2 Subfamily C Member 19 (CYP2C19) small molecule antagonists: luciferase reporter qHTS assay (AID 1671197); note: nearly all actives have a fitted effect of over 65% in size; note: potency is the fitted concentration of half-maximal effect
Method in brief: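 P450-Glo CYP2C19 screening system; proluciferin substrate; DMSO compound stocks; 10 min RT preincubation; NADPH regeneration, 1 h at 37C; luciferin detection reagent, 20 min RT; luminescence as RLU.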

[12] = target: Cytochrome P450 1A2 (Homo sapiens) (UniProt P05177); assay: Cytochrome P450 Family 1 Subfamily A Member 2 (CYP1A2) small molecule antagonists: luciferase reporter qHTS assay (AID 1671199); note: nearly all actives have a fitted effect of over 50% in size; note: potency is the fitted concentration of half-maximal effect
Method in brief: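 Quantitative high-throughput format using the P450-Glo CYP1A2 system. Reaction initiated by NADPH regeneration solution, 1 h at room temperature, then stopped with detection reagent; luminescence measured 20 min later.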

[13] = target: Voltage-gated inwardly rectifying potassium channel KCNH2 (Homo sapiens) (UniProt Q12809); assay: Human Ether-a-go-go-Related Gene (hERG) channel small molecule antagonists: fluorescence cell-based qHTS assay (AID 1671200);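 note: hERG-expressing U2OS cells given a thallium stimulus after FluxOR II dye loading; series mostly up to about 77 µM; nearly all actives have a fitted effect of over 50% in size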
Method in brief: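 Thallium served as the potassium surrogate; its influx into dye-loaded U2OS cells carrying the channel was measured by fluorescence over 2 min.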

[14] = target: Cytochrome P450 3A4 (Homo sapiens) (UniProt P08684); assay: Cytochrome P450 Family 3 Subfamily A Member 4 (CYP3A4) small molecule antagonists: luciferase reporter qHTS assay (AID 1671201)
Method in brief: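 Relative luminescence units after 20 min with luciferin detection reagent served as read-out. Beforehand, CYP3A4 turned over a proluciferin substrate for 1 h at room temperature with NADPH regeneration, following 10 min compound preincubation.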

[15] = target: Cytochrome P450 2C9 (Homo sapiens) (UniProt P11712); assay: Cytochrome P450 Family 2 Subfamily C Member 9 (CYP2C9) small molecule antagonists: luciferase reporter qHTS assay (AID 1671198); note: nearly all actives have a fitted effect of over 50% in size; note: potency is the fitted concentration of half-maximal effect
Method in brief: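 CYP2C9 activity was measured with a P450-Glo proluciferin substrate. Enzyme–substrate mix was held with compound for 10 min at room temperature, then NADPH regeneration solution was added for 1 h at 37C. Luciferin product was read as luminescence.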

[16] = target: Acetylcholinesterase (Homo sapiens) (UniProt P22303); assay: Acetylcholinesterase (AChE) small molecule antagonists: fluorescence cell-based qHTS assay (AID 1347398; calls by dose curve; note: nearly all actives have a fitted effect of over 50% in size); settings: Potency: AChE activity
Method in brief: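 Using neuroblastoma SH-SY5Y cells as the enzyme source, test chemicals are preincubated 30 min at 37 C; AChE-driven acetylthiocholine cleavage is then quantified by thiocholine-dependent Thiolite Green fluorescence after 40 min at room temperature.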

Measured: Potency

Acetylcholinesterase (Homo sapiens), sequence (P22303 whole entry, looked up): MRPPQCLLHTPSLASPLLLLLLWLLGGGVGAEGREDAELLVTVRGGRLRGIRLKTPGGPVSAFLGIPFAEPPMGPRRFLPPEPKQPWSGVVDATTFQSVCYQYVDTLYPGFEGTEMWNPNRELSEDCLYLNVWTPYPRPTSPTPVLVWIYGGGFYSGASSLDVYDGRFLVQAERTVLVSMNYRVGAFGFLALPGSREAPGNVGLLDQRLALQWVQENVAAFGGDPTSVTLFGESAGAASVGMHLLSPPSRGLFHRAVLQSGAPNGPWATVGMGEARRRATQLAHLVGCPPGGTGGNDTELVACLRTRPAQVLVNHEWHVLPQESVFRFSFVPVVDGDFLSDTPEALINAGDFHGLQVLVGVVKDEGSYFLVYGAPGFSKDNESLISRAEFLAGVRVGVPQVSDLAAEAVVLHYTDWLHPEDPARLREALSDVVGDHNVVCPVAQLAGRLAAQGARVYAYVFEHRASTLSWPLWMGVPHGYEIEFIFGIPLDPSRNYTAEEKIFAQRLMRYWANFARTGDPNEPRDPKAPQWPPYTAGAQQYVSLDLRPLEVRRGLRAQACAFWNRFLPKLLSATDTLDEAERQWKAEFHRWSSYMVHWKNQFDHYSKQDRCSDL
Cytochrome P450 2C9 (Homo sapiens), sequence (P11712 whole entry, looked up): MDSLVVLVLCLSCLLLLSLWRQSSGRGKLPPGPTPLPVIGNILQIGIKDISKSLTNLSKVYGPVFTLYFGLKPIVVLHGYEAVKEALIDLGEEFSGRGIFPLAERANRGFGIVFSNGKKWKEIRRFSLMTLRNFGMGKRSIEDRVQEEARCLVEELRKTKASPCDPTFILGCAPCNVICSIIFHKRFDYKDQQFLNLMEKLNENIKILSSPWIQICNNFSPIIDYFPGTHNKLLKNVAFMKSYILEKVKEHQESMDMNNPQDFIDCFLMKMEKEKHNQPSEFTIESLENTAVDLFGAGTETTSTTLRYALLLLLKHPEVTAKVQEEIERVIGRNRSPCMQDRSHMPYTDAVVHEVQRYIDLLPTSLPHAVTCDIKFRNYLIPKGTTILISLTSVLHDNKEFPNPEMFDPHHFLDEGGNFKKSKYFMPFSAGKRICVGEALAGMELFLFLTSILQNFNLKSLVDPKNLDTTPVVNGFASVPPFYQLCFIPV
Nuclear receptor subfamily 1 group I member 2 (Homo sapiens), sequence (O75469 whole entry, looked up): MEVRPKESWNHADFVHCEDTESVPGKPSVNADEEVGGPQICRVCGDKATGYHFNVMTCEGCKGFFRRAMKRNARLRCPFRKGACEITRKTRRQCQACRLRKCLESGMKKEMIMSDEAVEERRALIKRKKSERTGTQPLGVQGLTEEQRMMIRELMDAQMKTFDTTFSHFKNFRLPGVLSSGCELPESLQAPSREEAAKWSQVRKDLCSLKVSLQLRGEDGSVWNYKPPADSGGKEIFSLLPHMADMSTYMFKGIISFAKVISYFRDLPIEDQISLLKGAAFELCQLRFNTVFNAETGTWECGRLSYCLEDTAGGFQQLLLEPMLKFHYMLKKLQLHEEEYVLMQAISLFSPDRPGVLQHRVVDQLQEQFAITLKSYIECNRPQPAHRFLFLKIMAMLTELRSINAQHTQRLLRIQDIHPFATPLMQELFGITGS
Cytochrome P450 3A4 (Homo sapiens), sequence (P08684 whole entry, looked up): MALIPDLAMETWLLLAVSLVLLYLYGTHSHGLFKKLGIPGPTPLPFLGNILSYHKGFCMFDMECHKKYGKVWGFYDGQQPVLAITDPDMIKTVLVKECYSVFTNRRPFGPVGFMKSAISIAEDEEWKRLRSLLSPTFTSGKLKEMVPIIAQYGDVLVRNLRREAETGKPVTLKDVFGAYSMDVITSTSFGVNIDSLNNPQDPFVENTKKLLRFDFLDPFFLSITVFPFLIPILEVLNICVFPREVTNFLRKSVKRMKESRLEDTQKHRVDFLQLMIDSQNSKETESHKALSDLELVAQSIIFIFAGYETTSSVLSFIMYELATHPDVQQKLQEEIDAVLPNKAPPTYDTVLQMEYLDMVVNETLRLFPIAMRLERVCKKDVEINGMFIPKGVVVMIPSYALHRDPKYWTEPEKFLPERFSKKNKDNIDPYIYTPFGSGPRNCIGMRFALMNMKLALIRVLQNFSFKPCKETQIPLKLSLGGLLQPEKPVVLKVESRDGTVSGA
Cytochrome P450 1A2 (Homo sapiens), sequence (P05177 whole entry, looked up): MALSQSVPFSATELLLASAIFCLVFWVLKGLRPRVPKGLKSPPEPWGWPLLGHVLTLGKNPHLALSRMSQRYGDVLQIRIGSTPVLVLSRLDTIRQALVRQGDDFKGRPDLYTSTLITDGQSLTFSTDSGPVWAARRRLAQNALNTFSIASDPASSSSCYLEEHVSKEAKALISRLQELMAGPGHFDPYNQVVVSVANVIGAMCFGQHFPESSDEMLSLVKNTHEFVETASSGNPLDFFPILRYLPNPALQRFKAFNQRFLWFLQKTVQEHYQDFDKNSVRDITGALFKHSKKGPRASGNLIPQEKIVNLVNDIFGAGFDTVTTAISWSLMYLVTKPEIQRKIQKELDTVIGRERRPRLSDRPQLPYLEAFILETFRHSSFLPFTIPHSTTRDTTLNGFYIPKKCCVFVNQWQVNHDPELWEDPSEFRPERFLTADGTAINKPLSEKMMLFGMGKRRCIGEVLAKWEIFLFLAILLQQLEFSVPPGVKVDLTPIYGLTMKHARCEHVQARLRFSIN
Cytochrome P450 2C19 (Homo sapiens), sequence (P33261 whole entry, looked up): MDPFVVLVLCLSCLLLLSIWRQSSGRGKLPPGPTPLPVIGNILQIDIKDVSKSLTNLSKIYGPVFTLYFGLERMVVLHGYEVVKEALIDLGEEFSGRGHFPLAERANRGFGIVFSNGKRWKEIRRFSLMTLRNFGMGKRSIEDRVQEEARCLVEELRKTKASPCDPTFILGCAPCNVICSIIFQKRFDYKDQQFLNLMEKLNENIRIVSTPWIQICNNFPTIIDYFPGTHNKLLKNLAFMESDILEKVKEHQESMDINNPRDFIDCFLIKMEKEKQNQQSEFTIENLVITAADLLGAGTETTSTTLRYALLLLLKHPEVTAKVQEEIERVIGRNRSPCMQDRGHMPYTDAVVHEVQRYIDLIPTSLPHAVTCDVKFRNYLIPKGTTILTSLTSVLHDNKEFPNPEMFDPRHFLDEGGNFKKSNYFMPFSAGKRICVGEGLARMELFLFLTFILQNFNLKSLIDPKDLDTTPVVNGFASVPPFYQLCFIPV
Voltage-gated inwardly rectifying potassium channel KCNH2 (Homo sapiens), sequence (Q12809 whole entry, looked up): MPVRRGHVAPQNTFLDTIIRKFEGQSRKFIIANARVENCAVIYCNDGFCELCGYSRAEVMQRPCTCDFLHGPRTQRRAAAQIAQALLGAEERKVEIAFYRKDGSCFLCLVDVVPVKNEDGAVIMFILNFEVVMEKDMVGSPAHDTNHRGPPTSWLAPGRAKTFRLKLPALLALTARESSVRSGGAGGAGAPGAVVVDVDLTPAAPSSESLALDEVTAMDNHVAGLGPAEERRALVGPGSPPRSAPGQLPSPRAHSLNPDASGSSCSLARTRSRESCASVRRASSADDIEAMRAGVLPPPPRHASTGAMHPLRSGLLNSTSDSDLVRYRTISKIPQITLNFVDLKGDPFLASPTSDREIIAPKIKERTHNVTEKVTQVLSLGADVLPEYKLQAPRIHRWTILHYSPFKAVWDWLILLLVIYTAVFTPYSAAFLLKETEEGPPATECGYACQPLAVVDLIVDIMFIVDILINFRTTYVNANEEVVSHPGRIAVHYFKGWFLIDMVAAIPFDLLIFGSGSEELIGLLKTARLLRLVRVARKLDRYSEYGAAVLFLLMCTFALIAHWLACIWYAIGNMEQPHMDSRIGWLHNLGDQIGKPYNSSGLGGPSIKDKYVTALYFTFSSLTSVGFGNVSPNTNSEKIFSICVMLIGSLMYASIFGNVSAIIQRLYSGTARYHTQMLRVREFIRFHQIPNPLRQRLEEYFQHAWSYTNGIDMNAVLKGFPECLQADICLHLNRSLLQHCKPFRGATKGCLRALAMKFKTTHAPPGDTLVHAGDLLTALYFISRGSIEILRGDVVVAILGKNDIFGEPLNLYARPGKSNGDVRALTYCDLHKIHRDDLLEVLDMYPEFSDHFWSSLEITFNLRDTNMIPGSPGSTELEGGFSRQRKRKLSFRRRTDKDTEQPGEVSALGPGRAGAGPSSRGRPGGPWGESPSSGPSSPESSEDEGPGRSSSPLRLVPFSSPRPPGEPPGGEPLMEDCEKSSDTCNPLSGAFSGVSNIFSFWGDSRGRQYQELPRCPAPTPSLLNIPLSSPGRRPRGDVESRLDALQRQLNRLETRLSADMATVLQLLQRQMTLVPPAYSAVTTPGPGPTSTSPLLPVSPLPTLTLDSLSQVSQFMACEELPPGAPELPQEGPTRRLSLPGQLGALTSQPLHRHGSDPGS
Cytochrome P450 2D6 (Homo sapiens), sequence (P10635 whole entry, looked up): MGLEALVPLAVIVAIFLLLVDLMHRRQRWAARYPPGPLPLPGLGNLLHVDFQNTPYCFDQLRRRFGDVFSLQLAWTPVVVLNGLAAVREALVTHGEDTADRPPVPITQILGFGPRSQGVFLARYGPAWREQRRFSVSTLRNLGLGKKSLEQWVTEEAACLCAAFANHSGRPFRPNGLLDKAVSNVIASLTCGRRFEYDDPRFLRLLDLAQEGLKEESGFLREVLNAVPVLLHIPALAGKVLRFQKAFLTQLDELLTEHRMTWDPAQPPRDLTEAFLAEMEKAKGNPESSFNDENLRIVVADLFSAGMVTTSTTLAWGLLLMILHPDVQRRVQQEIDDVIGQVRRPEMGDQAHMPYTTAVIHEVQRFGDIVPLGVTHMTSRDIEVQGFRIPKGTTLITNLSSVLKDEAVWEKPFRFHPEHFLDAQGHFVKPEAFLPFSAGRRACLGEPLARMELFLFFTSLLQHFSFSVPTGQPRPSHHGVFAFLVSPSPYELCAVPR

[Cl][Sn]([Cl])([Cl])[Cl]
inactive: [1] | [2] | [3] | [4] | [5] | [6] | [7] | [8] | [9] | [10] | [13] | [14]
active: [11] 81.5 µM | [12] 32.4 µM

ClC(Br)Br
inactive: [1] | [2] | [3] | [4] | [5] | [6] | [7] | [8] | [9] | [10] | [15] | [12] | [14]

CN/C(=N\[N+](=O)[O-])NCC1CCOC1 (stereo not drawn)
inactive: [1] | [2] | [3] | [4] | [5] | [13]

CCS(=O)(=O)CCSP(=O)(OC)OC
inactive: [1] | [2] | [3] | [4] | [5] | [6] | [8] | [16] | [10] | [11] | [15] | [12] | [13] | [14]

O=[N+]([O-])c1cccc(O)c1
inactive: [1] | [2] | [3] | [4] | [5] | [7] | [8] | [16] | [9] | [10] | [11] | [15] | [14]

CCOP(=S)(OCC)Oc1nc(Cl)n(C(C)C)n1
inactive: [1] | [2] | [3] | [4] | [5] | [13]
active: [6] 6.86 µM | [11] 0.252 µM | [15] 5.03 µM | [12] 2.24 µM

CNC(=O)Oc1ccccc1C1OCCO1
active: [12] 25.1 µM
inactive: [1] | [2] | [3] | [4] | [5] | [6] | [7] | [8] | [11] | [13] | [14]

CC(=O)C(Cl)Cl
inactive: [1] | [2] | [3] | [4] | [5] | [6] | [7] | [16] | [9] | [10] | [11] | [15] | [12] | [13] | [14]

COC(=O)c1ccccc1S(=O)(=O)NC(=O)Nc1nc(C)cc(C)n1
inactive: [1] | [2] | [3] | [4] | [5] | [6] | [8] | [16] | [10] | [15] | [14]

CN1CCN(C(=O)O[C@H]2c3nccnc3C(=O)N2c2ccc(Cl)cn2)CC1
inactive: [1] | [2] | [3] | [4] | [5] | [7] | [10] | [11] | [15] | [14]
